This is an account of results in PubChem BioAssay (NCI).

This is part of a sample that, as a whole, favours compounds with a hit. Of some 83,000 tested, about 20% had one in any assay.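 Negative percent growth values reflect cell death: -40 means 40% of the cells present at the start died, and -100 means all died.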 A number with no mark means an inactive call. Calls of active or inactive are those of the source. Rule for the calls: active = growth percent below 10; inactive = the rest.

What all share (experiment): NCI-60 one-dose screen, 48 h (100 = growth as untreated, 0 = no growth, -100 = all killed)
The subject of experiment [1] is MDA-MB-435 melanoma. The note with it: 10 µM unless noted.
The subject of experiment [2] is SW-620 colon. The note with it: 10 µM unless noted.
Experiment [3] has as its system MCF7 breast. The note with it: 10 µM.
The subject of experiment [4] is HCT-116 colon. As to conditions: 10 µM unless noted.
For experiment [5], the system named is HCC-2998 colon. As to conditions: 10 µM unless noted.
In experiment [6] the test system is KM12 colon. The note with it: 10 µM unless noted.
Experiment [7] concerns BT-549 breast. The note with it: 10 µM unless noted.

As for `O=C(c1ccccc1)N(C(=S)NCCc1ccc(Cl)cc1)c1ccccc1`, the growth in experiment [1] was 84%; in experiment [2], 76.9%; in experiment [3], 38.6%; in experiment [4] it was 62.2%; in experiment [5], 101%; in experiment [6] it was 52.3%.
Take `Cc1cc2c(c(C)c1Cl)C(=O)/C(=C/c1cccc([N+](=O)[O-])c1)O2`: the growth in experiment [7] was 106%; in experiment [3], 66%; in experiment [4], 103%; in experiment [5], 102%; in experiment [6], 103%.
On to `O=C(COc1cc(O)c2c(=O)cc(-c3ccccc3)oc2c1)Nc1ccccc1`, for which the growth was 95.3% in experiment [1]; 87.5% in experiment [2]; 85.3% in experiment [3]; 57.4% in experiment [4]; 99.7% in experiment [5]; 86.5% in experiment [6].
Regarding `NCCNc1nc2ccc(F)cc2c2c(=O)c3cc(F)ccc3sc12`, the growth in experiment [1] was 13.4%; in experiment [2] it was -73.5% (active); in experiment [3], -15.2% (active); in experiment [4], -87.1% (active); in experiment [5], 14.8%; in experiment [6] it was 17.8%.
For `CCCCCCc1cc2cc(-c3nc4ccccc4[nH]3)c(=Nc3ccccc3C)oc2cc1O`, the growth is 77.3% in experiment [7]; 29.6% in experiment [2]; 17.5% in experiment [3]; 19.2% in experiment [4]; -78.2% (active) in experiment [5]; 36.4% in experiment [6].
Take `COc1cc(NC(=O)CCSc2nc3ccccc3c(=O)n2Cc2ccccc2)cc(OC)c1OC`: the growth in experiment [7] was 86%; in experiment [2], 93.6%; in experiment [3], 84.1%; in experiment [4] it was 83.7%; in experiment [5], 99.6%; in experiment [6] it was 87.1%.
For the molecule `CN(C)c1ccc(/C=C/c2ccnc3c(O)cccc23)cc1`, the growth is 17.8% in experiment [7]; 21.6% in experiment [2]; 18.2% in experiment [3]; 18.6% in experiment [4]; 55.7% in experiment [5]; 16.2% in experiment [6].
Consider `O=c1c2cc(F)cc(Cl)c2sc2c(Cl)nc3ccccc3c12`, for which the growth in experiment [1] is 110%; in experiment [2] it was 97.7%; in experiment [3], 77.1%; in experiment [4], 104%; in experiment [5], 104%; in experiment [6], 101%.
As to `CCN(CC)CCNC(=O)C(Cl)=C1C(Cl)=C(Cl)C(Cl)=C1Cl`, the growth is 33.3% in experiment [7], 28.7% in experiment [3], 13.9% in experiment [4] and 23.6% in experiment [6].
In the case of `COc1ccc(/C=C/C(=O)c2c(C)nc3ccccc3c2/C=C/c2ccccc2)cc1O`, the growth in experiment [1] is 1.85% (active); in experiment [2], 19.4%; in experiment [3], 18.2%; in experiment [4], 12%; in experiment [5], 82.4%; in experiment [6], 35.6%.
With `O=c1oc2ccc(Cl)cc2c(=O)n1-c1ccc(F)cc1F`, the growth in experiment [1] is 3.09% (active); in experiment [2], 15.6%; in experiment [3] it was 5.09% (active); in experiment [4], 7.6% (active); in experiment [5] it was 34%; in experiment [6], 5.64% (active).
Regarding `O=C(c1ccccc1)N(C(=S)NCCc1ccc(Cl)cc1)c1ccc(Cl)cc1`, the growth in experiment [1] is 37.9%; in experiment [2], 62.8%; in experiment [3] it was 20.8%; in experiment [4] it was 45.3%; in experiment [5], 61.9%; in experiment [6], 26.8%.
As to `Cc1nc2ccccc2c(/C=C/c2ccccc2)c1C(=O)/C=C/c1ccc(Cl)cc1`, the growth in experiment [1] is -9.81% (active); in experiment [2] it was 3.99% (active); in experiment [3], 14.2%; in experiment [4] it was -5.14% (active); in experiment [5], 12.4%; in experiment [6] it was 21.4%.
Turning to `O=c1oc2ccc(Br)cc2c(=O)n1-c1ccc(Cl)cc1F`, the growth was -8.83% (active) in experiment [1]; 9.75% (active) in experiment [2]; 3.69% (active) in experiment [3]; 1.83% (active) in experiment [4]; 22.7% in experiment [5]; -14.7% (active) in experiment [6].
Take `O=c1oc2ccc(Cl)cc2c(=O)n1-c1ccc(I)cc1F`: the growth in experiment [1] is -6.3% (active); in experiment [2], 7.19% (active); in experiment [3], 3.96% (active); in experiment [4] it was 2% (active); in experiment [5], 16.2%; in experiment [6], -18.3% (active).
Consider `O=c1oc2ccc(I)cc2c(=O)n1-c1ccc(I)cc1F`, for which the growth in experiment [1] is -4.7% (active); in experiment [3], 2.88% (active); in experiment [4] it was 2.66% (active); in experiment [5], 21%; in experiment [6] it was -10.7% (active).
As to `O=c1oc2ccc(F)cc2c(=O)n1-c1ccc(Cl)cc1F`, the growth in experiment [1] was 1.54% (active); in experiment [2], 11.3%; in experiment [3] it was 2.65% (active); in experiment [4], 3.98% (active); in experiment [6], 2.07% (active).
On to `O=C(Nc1ccc(Br)cc1F)c1cc(I)ccc1O`, for which the growth in experiment [1] is 4.78% (active); in experiment [3] it was 5.42% (active); in experiment [4], 5.43% (active); in experiment [5] it was 27.4%; in experiment [6], 6.15% (active).
Take `O=C(Nc1ccc(Cl)cc1F)c1cc(F)ccc1O`: the growth is 0.146% (active) in experiment [1]; 9.96% (active) in experiment [2]; 3.15% (active) in experiment [3]; 3.99% (active) in experiment [4]; 11.7% in experiment [5]; 0.993% (active) in experiment [6].
